Screening results as filed in PubChem.
Most compounds without a hit are left out; they make up all but 2.6% or so of the library.
TLR4 MyD88 blk – inhibitors of human TLR4-MyD88 binding; O00206; Cell-based TLR4-MyD88 binding inhibition assay; inhibition, % at 10 µM; 0.06% of 16,000 active; AID 811; in the data active = inhibition above about 45%
S1P1 ag – S1P1 (human) receptor agonism | 1.5% of 16,000 active | AID 1044 | activation, % at 4.5 µM | S1P1 agonist cell-based reporter assay | P21453; in the data active = activation above about 80%
Target sequence (P21453 whole entry, looked up): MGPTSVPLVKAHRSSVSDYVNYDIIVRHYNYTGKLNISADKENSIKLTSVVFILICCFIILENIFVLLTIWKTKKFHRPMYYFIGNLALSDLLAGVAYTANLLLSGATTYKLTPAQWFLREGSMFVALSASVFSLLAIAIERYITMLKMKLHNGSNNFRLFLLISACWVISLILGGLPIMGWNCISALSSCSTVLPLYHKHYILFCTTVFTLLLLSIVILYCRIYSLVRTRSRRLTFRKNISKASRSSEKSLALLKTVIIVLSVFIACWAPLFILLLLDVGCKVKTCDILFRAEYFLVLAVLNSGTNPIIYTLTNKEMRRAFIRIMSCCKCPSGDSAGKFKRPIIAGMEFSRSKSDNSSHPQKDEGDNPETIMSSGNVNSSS
rat GALR2 agon – agonists of rat galanin receptor 2 (GALR2). activation, % at 10 µM. cell-based GALR2 agonist screen. AID 833. 0.5% of 16,000 active; in the data active = activation above about 15%
OPRK1 antag MB – OPRK1 (human) antagonism, Maybridge screen. AID 652031. 0.4% of 16,000 active. inhibition, % at 9 µM. OPRK1 cells, antagonist mode, fluorescence readout; in the data active = inhibition above about 50%
Of the large screens only hits and unclear results are named; the others gave an inactive call.

Cc1nc2ccccc2[nH]c1=O	none
Cc1cc(/C(N)=N/OC(=O)c2snnc2C)no1	none
O=C(NCCC1=CCCCC1)Nc1ccc(OC(F)(F)F)cc1	none
Cc1nnsc1C(=O)Nc1ccc(-n2nc(C(F)(F)F)cc2-c2cccs2)cc1	none
COc1ccc(Oc2ccc([N+](=O)[O-])c(Oc3ccc(OC)cc3)n2)cc1	S1P1 ag 88.1
COc1ccc2nsnc2c1	none
CCOC(=O)C1CCN(Cc2cccc(NC(=O)c3cccs3)c2)CC1	OPRK1 antag MB 50.2
Cc1onc(-c2c(Cl)cccc2Cl)c1C(=O)NCc1cc(F)cc2c1OCOC2	none
N#CC(CO)Cc1cc([N+](=O)[O-])ccc1N1CCCCC1 (configuration not stated)	S1P1 ag 94.9
O=C1CNC(=S)N1Cc1cccs1	S1P1 ag 97.7
N#CCCN(Cc1cccs1)C(=O)Nc1cccc(C(F)(F)F)c1	rat GALR2 agon 41.9
Cc1c(OCC(=O)Nc2ccc(C(C)C)cc2)ccc2c1OC(C)(C)CC2=O	none
CCCc1c(C(=O)Nc2ccc3ccccc3n2)cnn1-c1ccccc1	S1P1 ag 96.1
CN(C)c1ccc(C(=O)NNS(=O)(=O)c2cccc(C(F)(F)F)c2)cc1	none
N#CCCNc1ccc(N=Nc2ccc(Cl)cc2)cc1	S1P1 ag 103.8
O=C(CSc1nnc(-c2cccs2)o1)NC(=O)Nc1ccccc1	none
COC(=O)c1cc(NC(=O)/C=C/c2ccc(OC)c(OC)c2Cl)ccc1N1CCOCC1	S1P1 ag 84.6
CN(C)c1ccc(/C=N/N)cc1	none
Cn1nc(C(C)(C)C)cc1C(=O)NCc1ccc2c(c1)OCO2	S1P1 ag 84.2
c1ccc(-c2nc(-c3ccc(-c4ccon4)s3)no2)cc1	S1P1 ag 87.2
O=c1c2cnn(-c3ccccc3)c2nnn1/N=C/c1ccc([N+](=O)[O-])cc1	none
CCOC(=O)c1cn[nH]c1NC(=S)Nc1cccc(C(F)(F)F)c1	OPRK1 antag MB 83.2
CC1(C)C=C(C(N)=O)C(C)(C)N1	none
O=C(Nc1ccc(-c2nc3ccccc3s2)cc1)Nc1cc(F)cc2c1OCOC2	rat GALR2 agon 33.4
Nc1nc(-c2ccc3c(c2)CCC3)cc(C(F)(F)F)n1	S1P1 ag 83.0
CC1CCCN(c2ccc([N+](=O)[O-])cc2)C1 (configuration not stated)	none
O=C(/C=C/c1ccccc1)NNC(=O)CSCc1cccc2ccccc12	none
N#Cc1cccc(C(=O)Cc2cccc(Cl)c2)c1	none
O=C(NNC(=O)C(F)(F)F)c1ccc[nH]1	OPRK1 antag MB 52.2
CCOC(=O)c1csc(-c2ccc(Cl)cc2)n1	none
O=C1CNC(=S)N1Cc1ccccn1	none
CCOC(=O)c1cn(CC(=O)NN)nc1C(F)(F)F	none
O=C(Nc1ccccc1)OCc1cc(-c2ccccc2)c(C(F)(F)F)s1	S1P1 ag 93.8
Cc1cc(NS(=O)(=O)c2ccc(C(F)(F)F)cc2Cl)no1	none
COc1cccc(OC)c1NC(=O)N1CCOCC1	none
Cc1cc(C(=O)Nc2ccc(N3CCOCC3)cc2)nn1C	none
CC(C)(C)c1ccc(C(=O)NC(=O)Nc2ccccc2)s1	none
Nc1ncnc(SCc2nc(-c3ccc(OC(F)(F)F)cc3)no2)n1	none
FC(F)(F)c1cccc(C=NCc2ccc(-c3cccs3)s2)c1	none
CC(C)(C)CN/C(C#N)=C(\N)C#N	S1P1 ag 106.1
O=C(Nc1ccc(-c2nc3ccccc3s2)cc1)c1ccc2c(c1)CCO2	none
COc1ccc(/C=C2\CC/C(=C\c3ccc(OC)c(OC)c3)C2=O)cc1OC	none
N#Cc1cccnc1NNC(=O)c1nccnc1C(=O)O	none
N#Cc1cccc(NCCN2CCNC2=O)n1	rat GALR2 agon 46.8
COc1ccc2nonc2c1	rat GALR2 agon 139.0
O=[N+]([O-])c1cc(C2SCCS2)ccc1SC1CCCCC1	S1P1 ag 85.9
COC(=O)c1cc(NC(=O)c2c(Cl)cccc2Cl)ccc1N1CCOCC1	none
N#Cc1cccnc1NNC(=O)COCC(=O)O	OPRK1 antag MB 82.8
O=C(NCc1ccc(C(F)(F)F)cc1)c1cc(Cl)cc(Cl)c1	none
COCc1cc(=O)[nH]c(SCC(=O)c2cc3ccccc3o2)n1	none
O=[N+]([O-])c1ccc(N/N=C/c2ccc(-c3cccs3)s2)nc1	OPRK1 antag MB 79.1
COc1ccc(/C=C/c2nc3ccccc3s2)cc1OC	S1P1 ag 85.3
O=C(O)C(F)(F)C(F)(F)C(=O)NCc1cccc(Cl)c1	OPRK1 antag MB 50.5
CC1COC(c2cccc([N+](=O)[O-])c2)N1 (configuration not stated)	OPRK1 antag MB 56.1
c1ccc(-c2[nH]c3ccccc3c2-c2ccccc2)cc1	none
